Measured values as given in PubChem BioAssay (NCI).
About 83,000 compounds went through this panel and 20% of them were active in at least one assay; those are over-represented in the sample as a whole.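 Step 1: grow cells in 96-well plates. Step 2: add test compound at a single concentration. Step 3: incubate 48 h. Step 4: record percent growth.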 Values without a mark were called inactive. Calls of active or inactive are those of the source. How the source made its calls: active means growth percent below 10; inactive means the rest.

Key:
Experiment in all cases: NCI-60 one-dose screen, 48 h (100 = growth as untreated, 0 = no growth, -100 = all killed)
Settings in all cases: 10 µM unless noted
[1] = system: NCI-H23 lung
[2] = system: NCI-H226 lung
[3] = system: NCI-H322M lung
[4] = system: HOP-62 NSCLC
[5] = system: NCI-H460 lung
[6] = system: HOP-92 NSCLC
[7] = system: NCI-H522 lung
[8] = system: A549/ATCC NSCLC
[9] = system: 786-0 renal
[10] = system: COLO 205 colon

SMILES: CCc1ccc(-c2ccc(NC3CCCCCC3)nn2)cc1S(N)(=O)=O
- growth [1]: 106%
- growth [2]: 104%
- growth [3]: 110%
- growth [4]: 120%
- growth [5]: 104%
- growth [6]: 94.2%
- growth [7]: 87.7%
- growth [8]: 98.2%
- growth [9]: 103%
- growth [10]: 115%

SMILES: CC1(C)C2CCC(O)(C(=O)O)C1C2 (stereo not given)
- growth [1]: 113%
- growth [2]: 113%
- growth [3]: 95.9%
- growth [4]: 113%
- growth [5]: 116%
- growth [6]: 117%
- growth [7]: 117%
- growth [8]: 111%
- growth [9]: 107%
- growth [10]: 127%

SMILES: Clc1ccc(Nc2ncnc3c2sc2ncccc23)cc1
- growth [1]: 3.68% (active)
- growth [2]: 31.5%
- growth [3]: 45.9%
- growth [4]: 15.7%
- growth [5]: 10.3%
- growth [6]: 50.4%
- growth [7]: 31.5%
- growth [8]: 27.9%
- growth [9]: 13.6%
- growth [10]: 30.2%

SMILES: C=CCn1c(C)nc2cc(Nc3nc(N4CCOCC4)nc4nc[nH]c34)ccc21
- growth [1]: 106%
- growth [2]: 88.6%
- growth [3]: 88.3%
- growth [4]: 67.8%
- growth [5]: 94.1%
- growth [6]: 4.17% (active)
- growth [7]: 88.2%
- growth [8]: 95.1%
- growth [9]: 63.1%
- growth [10]: 97.9%

SMILES: CNC(=O)c1ccccc1Sc1ccc2c(/C=C/c3ccccn3)n[nH]c2c1
- growth [1]: 47.5%
- growth [2]: 20.9%
- growth [3]: 34.9%
- growth [4]: 24.3%
- growth [5]: 20.2%
- growth [6]: 9.47% (active)
- growth [7]: 24.2%
- growth [8]: 28.6%
- growth [9]: 44%
- growth [10]: 3.49% (active)

SMILES: O=[N+]([O-])c1cccc(N=C(Nc2cccc([N+](=O)[O-])c2)c2ccccc2)c1
- growth [1]: 86.4%
- growth [2]: 91.6%
- growth [3]: 81.2%
- growth [4]: 89.9%
- growth [5]: 102%
- growth [6]: 47.4%
- growth [7]: 59.5%
- growth [8]: 79.9%
- growth [9]: 83.6%
- growth [10]: 109%

SMILES: COC(=O)C(CCC(=O)CCl)N1C(=O)c2ccccc2C1=O (stereo not given)
- growth [1]: 79.1%
- growth [2]: 70.1%
- growth [3]: 91.7%
- growth [4]: 79.9%
- growth [5]: 90.1%
- growth [6]: 49.7%
- growth [7]: -15.1% (active)
- growth [8]: 104%
- growth [9]: 60.3%
- growth [10]: 87.8%

SMILES: Nc1n[nH]c2ccc([C@@H]3Nc4c(F)cc5[nH]ncc5c4[C@H]4C5CCC(C5)[C@@H]34)cc12 (stereo not given in full)
- growth [1]: 37.8%
- growth [2]: 18.4%
- growth [3]: 33.8%
- growth [4]: 37.8%
- growth [5]: 4.8% (active)
- growth [6]: 30.5%
- growth [7]: 6.67% (active)
- growth [8]: 17.1%
- growth [9]: 40.4%
- growth [10]: -0.831% (active)

SMILES: O=C(Nc1ccc(Oc2ccc(Nc3nc4ccccc4s3)cc2)cc1)Nc1ccc(Cl)c(C(F)(F)F)c1
- growth [1]: -20.2% (active)
- growth [2]: 4.93% (active)
- growth [3]: 25.7%
- growth [4]: 17%
- growth [5]: 1.39% (active)
- growth [6]: -25% (active)
- growth [7]: -36.8% (active)
- growth [8]: 9.75% (active)
- growth [9]: 1.24% (active)
- growth [10]: -84% (active)

SMILES: O=C1Nc2ccccc2/C1=C/c1c[nH]c2ccccc12
- growth [1]: 78.9%
- growth [2]: 83.4%
- growth [3]: 70.1%
- growth [4]: 66%
- growth [5]: 88.7%
- growth [6]: 65.2%
- growth [7]: 88.7%
- growth [8]: 77.3%
- growth [9]: 105%
- growth [10]: 115%

SMILES: CN(C)c1ccc(N2Cc3ccccc3OC3=C2C(=O)c2c(O)ccc(O)c2C3=O)cn1
- growth [1]: -36.7% (active)
- growth [2]: 6.21% (active)
- growth [3]: -7.76% (active)
- growth [4]: -45.8% (active)
- growth [5]: 1.55% (active)
- growth [6]: -65.2% (active)
- growth [7]: -54.2% (active)
- growth [8]: -19.7% (active)
- growth [9]: -88.9% (active)
- growth [10]: -81.9% (active)

SMILES: COc1ccc(C2=NN(C=O)C(c3ccc(OS(=O)(=O)c4ccc(C)cc4)c(OC)c3)C2)cc1 (stereo not given)
- growth [1]: 37.8%
- growth [2]: 67.4%
- growth [3]: 99.9%
- growth [4]: 61.3%
- growth [5]: 62.8%
- growth [6]: 32.8%
- growth [7]: 21.3%
- growth [8]: 42.6%
- growth [9]: 78.1%
- growth [10]: 63.3%

SMILES: O=C1C=CC(=O)N1c1cccc(N2C(=O)C=CC2=O)c1
- growth [1]: 98.7%
- growth [2]: 111%
- growth [3]: 116%
- growth [4]: 114%
- growth [5]: 119%
- growth [6]: 94.9%
- growth [7]: -73.1% (active)
- growth [8]: 101%
- growth [9]: 108%
- growth [10]: -48.1% (active)

SMILES: CC(=O)c1c(O)c(C)c(O)c2c1OC1=CC(=O)/C(=C(/C)N)C(=O)C12C (stereo not given)
- growth [1]: 89.8%
- growth [2]: 73.8%
- growth [3]: 97.3%
- growth [4]: 94.9%
- growth [5]: 98.2%
- growth [6]: 99.7%
- growth [7]: 77.6%
- growth [8]: 83%
- growth [9]: 98.3%
- growth [10]: 95.8%

SMILES: COc1ccc(C2=Nn3c(nnc3-c3ccc(Cl)cc3N)SC2)cc1
- growth [1]: 105%
- growth [2]: 102%
- growth [3]: 109%
- growth [4]: 103%
- growth [5]: 104%
- growth [6]: 94.1%
- growth [7]: 85.6%
- growth [8]: 103%
- growth [9]: 107%
- growth [10]: 108%

SMILES: COc1cc(C2CC(c3ccc(Nc4ccnc5cc(Cl)ccc45)cc3)=NN2c2ccccc2)cc(OC)c1OC (stereo not given)
- growth [1]: 84.4%
- growth [2]: 83.6%
- growth [3]: 91.2%
- growth [4]: 72.8%
- growth [5]: 68.9%
- growth [6]: 52.5%
- growth [7]: 53%
- growth [8]: 64.6%
- growth [9]: 76.1%
- growth [10]: 74.1%

SMILES: C#CC[C@@H]1C[C@]2(C)[C@H]3CC[C@@H]4[C@H]5C(C(=C)C)CC[C@]5(C(=O)NCCCCN)CC[C@@]4(C)[C@]3(C)CC[C@H]2C(C)(C)[C@H]1OC(C)=O (stereo not given in full)
- growth [1]: 11.7%
- growth [2]: 96.1%
- growth [3]: 60.4%
- growth [4]: 105%
- growth [5]: -56.5% (active)
- growth [6]: 42.2%
- growth [7]: -64.4% (active)
- growth [8]: -54.1% (active)
- growth [9]: -87.5% (active)
- growth [10]: -71.6% (active)

SMILES: O=c1[nH]c2cc(Cl)c(Cl)cc2o1
- growth [1]: 108%
- growth [2]: 90.5%
- growth [3]: 109%
- growth [4]: 96.8%
- growth [5]: 109%
- growth [6]: 101%
- growth [7]: 103%
- growth [8]: 114%
- growth [9]: 97.1%
- growth [10]: 123%

SMILES: CCCCCCCCCCCCCCCC1=NCC[N+]1(CCO)CCO
- growth [1]: 53.7%
- growth [2]: 73.4%
- growth [3]: 84.7%
- growth [4]: 57.7%
- growth [5]: 3.37% (active)
- growth [6]: 5.24% (active)
- growth [7]: 40.8%
- growth [8]: 50%
- growth [9]: 55.5%
- growth [10]: 82.8%

SMILES: COc1cc(C2CC(c3cccc(Nc4ccnc5cc(Cl)ccc45)c3)=NN2c2ccc(Cl)cc2)cc(OC)c1OC (stereo not given)
- growth [1]: 73.8%
- growth [2]: 70.6%
- growth [3]: 81.4%
- growth [4]: 76.7%
- growth [5]: 36.4%
- growth [6]: 37.5%
- growth [7]: 40.6%
- growth [8]: 57%
- growth [9]: 54.5%
- growth [10]: 80.9%

SMILES: O=C1OCC2=C1C(c1ccc(Cl)c(Cl)c1)c1cc3c(cc1N2CCO)CCC3 (stereo not given)
- growth [1]: 31.5%
- growth [2]: 24%
- growth [3]: 42%
- growth [4]: 38.9%
- growth [5]: 5.49% (active)
- growth [6]: 82%
- growth [7]: -14.8% (active)
- growth [8]: 21.6%
- growth [9]: 27.5%
- growth [10]: 6.1% (active)

SMILES: COc1ccc(/C=C/C(=O)c2ccc(NC(=O)CSc3nnc(-c4ccc(OC)cc4)n3-c3ccccc3)cc2)cc1
- growth [1]: 99.2%
- growth [2]: 99.2%
- growth [3]: 103%
- growth [4]: 101%
- growth [5]: 107%
- growth [6]: 106%
- growth [7]: 91.4%
- growth [8]: 80.2%
- growth [9]: 102%
- growth [10]: 107%

SMILES: OC(c1cc2cc(Cl)ccc2c2cc(C(F)(F)F)ccc12)C1CCCCN1 (stereo not given)
- growth [1]: -78.8% (active)
- growth [2]: -73% (active)
- growth [3]: -42.7% (active)
- growth [4]: -92.3% (active)
- growth [5]: -67.8% (active)
- growth [6]: -76.1% (active)
- growth [7]: -89.6% (active)
- growth [8]: -85.9% (active)
- growth [9]: -67.5% (active)
- growth [10]: -87.2% (active)

SMILES: CC(=O)c1cc(C(=O)c2ccc3c(c2)Sc2ccccc2N3)c2c(C)cccn12
- growth [1]: 27%
- growth [2]: 47.8%
- growth [3]: 37.4%
- growth [4]: 19.1%
- growth [5]: 6.41% (active)
- growth [6]: 94%
- growth [7]: 12.5%
- growth [8]: 19.5%
- growth [9]: 4.46% (active)
- growth [10]: -43.7% (active)

SMILES: COC(=O)c1ccc(NC(N)=NCCC(C)(C)c2ccc(C(F)(F)F)cc2)nc1
- growth [1]: 17.5%
- growth [2]: 37.4%
- growth [3]: 74.5%
- growth [4]: 63.7%
- growth [5]: 31.6%
- growth [6]: 39%
- growth [7]: 39%
- growth [8]: 54.2%
- growth [9]: 56.9%
- growth [10]: -71.2% (active)

SMILES: N=c1n(Cc2ccccc2)c(N)cc(=O)n1Cc1ccccc1
- growth [1]: 12.7%
- growth [2]: 5.6% (active)
- growth [3]: 26.5%
- growth [4]: 26.7%
- growth [5]: -25% (active)
- growth [6]: 99.5%
- growth [7]: 10.1%
- growth [8]: -47.2% (active)
- growth [9]: 19.2%
- growth [10]: 66.8%

SMILES: CN=C1C=C/C(=N/N=c2/ccn(O)cc2C)C=C1C
- growth [1]: 90%
- growth [2]: 103%
- growth [3]: 113%
- growth [4]: 97.2%
- growth [5]: 111%
- growth [6]: 85.7%
- growth [7]: 77.9%
- growth [8]: 88.8%
- growth [9]: 89.3%
- growth [10]: 138%
